Screens: PubChem BioAssay, National Center for Advancing Translational Sciences (NCATS)
In the library only some 6.9% were active in any assay of this set; here they are far more common.
Giardia killer: Small Molecules that selectively kill Giardia lamblia: qHTS; Giardia lamblia trophozoite viability; activity change, % at 7.66 µM, hits read low; 340,000 compounds, 0.15% hits; AID 540267, 2011; in the data active = activity change below about -80%; inconclusive = between about -30% and that limit;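 note: parasites exposed to compound for two days anaerobically before the ATP read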
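Compounds were tested on trophozoites seeded at 100 cells/well and held 48 hrs at 37 deg C anaerobically. An ATP-based luminescent kit measured the remaining live cells.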
MCF10A rerep: A quantitative high throughput screen for small molecules that induce DNA re-replication in MCF 10a normal breast cells; MCF 10A DNA re-replication, Hoechst nuclear intensity, 48 h; Potency, µM (top dose mostly 46.1 µM), actives largely listed as activators; 350,000 compounds, 2.9% hits; note: nearly all actives have a fitted effect of over 50% in size
IL-1B inflam inh: qHTS for Inhibitors of Inflammasome Signaling: IL-1-beta AlphaLISA Primary Screen; AID 743279, 2014; activity change, % at 57.5 µM; THP-1 LPS/ATP IL-1B secretion, AlphaLISA, 16 h; hits give low values; 360,000 compounds, 4.7% hits; in the data active = activity change below about -50%; inconclusive = mostly about -30% to -49%
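Secreted IL-1B measured by AlphaLISA bead assay after 16 h compound exposure of THP-1 cells; compounds (final up to 57.5 uM) added 1 h before LPS (250 ng/mL) and ATP (1.25 mM) stimulation; lower signal means less secretion.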
SW480 rerep: A quantitative high throughput screen for small molecules that induce DNA re-replication in SW480 colon adenocarcinoma cells; Potency, µM (titrated, usually from 46.1 µM), actives largely listed as activators; AID 624297, 2012; 340,000 compounds, 1.8% hits; SW480 DNA re-replication, Hoechst DNA content imaging, 48 h; note: nearly all actives have a fitted effect of over 55% in size
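DNA re-replication was detected as more nuclei of elevated Hoechst intensity after 48 hr exposure to compound (23 nL pinned per well of 250 cells).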
Vif-APOBEC3F blk: qHTS for Inhibitors of Vif-A3F Interactions: qHTS; 390,000 compounds, 0.2% hits; HeLa A3F-eYFP + Vif (tagged APOBEC3F with the HIV-1 protein that degrades it), YFP fluorescence increase; Potency, µM (top dose mostly 46.1 µM); AID 602313, 2012; note: nearly all actives have a fitted effect of over 65% in size
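HeLa cells stably expressing A3F-eYFP plus Vif, plated and incubated overnight at 37 deg C, then exposed to compounds overnight at 37 deg C. Blocked degradation read as raised yellow fluorescence (Ex 488/Em 500-530).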
Vif-A3G inh: qHTS for Inhibitors of Vif-A3G Interactions: qHTS | DNA dC->dU-editing enzyme APOBEC-3G (Homo sapiens), Q9HC16 | HeLa A3G-eYFP + Vif (tagged APOBEC3G with the HIV-1 protein that degrades it), YFP fluorescence, overnight | Potency, µM (highest dose often 46.1 µM), hits mostly inhibitors | 410,000 compounds, 0.076% hits; note: nearly all actives have a fitted effect of over 60% in size
Target sequence (Q9HC16 whole entry, looked up): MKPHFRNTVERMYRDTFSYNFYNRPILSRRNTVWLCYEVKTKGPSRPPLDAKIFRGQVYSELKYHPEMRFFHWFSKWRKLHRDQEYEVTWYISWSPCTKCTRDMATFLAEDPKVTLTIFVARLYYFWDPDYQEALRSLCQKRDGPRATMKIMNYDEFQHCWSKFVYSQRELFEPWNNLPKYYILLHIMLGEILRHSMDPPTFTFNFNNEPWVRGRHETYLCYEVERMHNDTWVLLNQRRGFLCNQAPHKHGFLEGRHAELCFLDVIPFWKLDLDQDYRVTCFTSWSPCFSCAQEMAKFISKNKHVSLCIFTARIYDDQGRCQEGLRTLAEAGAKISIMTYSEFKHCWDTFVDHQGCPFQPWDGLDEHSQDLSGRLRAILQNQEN
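HeLa cells stably expressing Vif and C-terminally eYFP-tagged A3G, seeded overnight at 37 deg C, then exposed to compound by pintool overnight at 37 deg C. Rise in yellow fluorescence (Ex 488/Em 500-530, Acumen) marks blocked Vif-driven A3G degradation.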
Numbers stand for hits; – = inactive; ? = inconclusive; · = not tested or not shown; [ ] = another dose, or the depositor's remark. Unless noted, calls come from the whole dose curve; as a rule, active = well fitted curve in the direction sought with a large enough effect; inconclusive = small, poorly fitted or top-dose-only effect, or another doubt; inactive = no such curve, though single readings can be large; an effect the other way counts as inactive or inconclusive.

SMILES	Giardia killer	MCF10A rerep	IL-1B inflam inh	SW480 rerep	Vif-APOBEC3F blk	Vif-A3G inh
COc1ccc(Nc2nc(N3CCCCC3)c3ccccc3n2)cc1	–	–	-101	–	–	–
COc1ccc(S(=O)(=O)N2CCc3ccccc32)cc1C(=O)Nc1ccc(NC(C)=O)cc1	–	23µM	–	?	–	–
Cc1ccc(NC(=O)c2cnc3sc(N4CCOCC4)nn3c2=O)cc1N(C)C	·	·	·	·	–	–
O=C(Cn1c(=O)n(Cc2ccc(C(=O)NCc3ccccc3Cl)cc2)c(=O)c2ccccc21)Nc1ccc(F)c(Cl)c1	·	·	·	·	–	–
CCCCOC(=O)c1ccc(Nc2ncnc3[nH]ncc23)cc1	·	·	·	·	–	–
Clc1ccc(COn2c(-c3ccccc3)nc3ccccc32)cc1	–	20.6µM	?	?	–	–
CCOC(=O)C1CCN(C(=O)c2c(-c3ccccc3)noc2C)CC1	–	–	-73	–	–	–
Cc1ccc(CN(Cc2cc3cc(C)ccc3[nH]c2=O)Cc2nnnn2Cc2ccccc2)cc1	–	·	·	·	·	–
COc1ccc(C2CC(c3ccccc3)=NN2C(=O)CSc2ncn[nH]2)cc1 (centres undefined)	–	–	-71	–	–	–
COc1cc(CNCCc2ccc(S(N)(=O)=O)cc2)ccc1OCc1ccc(Cl)cc1	–	13µM	-78	?	–	–
COc1ccc(C(=O)Nc2c(C(=O)c3ccccc3)oc3ccccc23)cc1	·	·	·	·	–	–
CC(=O)Nc1c(C)nn(-c2ccc([N+](=O)[O-])cc2)c1C	–	–	–	–	–	–
O=C(Nc1cccnc1)c1ccc(COc2ccccc2Br)o1	–	20.6µM	–	?	–	–
COc1cc(OC)cc(C(=O)c2c(C)c(C#N)c3ccccn23)c1	–	?	–	10.3µM	–	?
C=C1C(=O)[C@]23C[C@H]1CCC2[C@]1(C)C(=O)CC[C@@](C)(C(=O)O)C1C[C@@H]3O (some centres undefined)	·	·	-109	·	·	?
N#Cc1c(NC(=O)CSc2ccccn2)oc(-c2ccccc2)c1-c1ccccc1	–	21µM	–	–	–	–
CCCCCn1cc2c(c1-c1ccc(Cl)cc1)c(=O)n(C)c(=O)n2C	·	·	·	·	–	–
N#Cc1c(-c2ccc(Cl)cc2)n(O)c2ccccc12	–	3.7µM	-54	8.2µM	–	–
CN=c1scc(-c2ccc(Cl)cc2)n1C	?	–	–	–	–	–
O=C(Nc1cc(C(F)(F)F)ccc1Cl)C(Sc1cccc[n+]1[O-])c1ccccc1 (centres undefined)	–	–	-96	?	–	–
COc1cccc(/C=N/NC(=O)c2cc3c(OC)ccc(OC)c3[nH]2)c1O	–	–	–	–	–	–
COc1ccc(-c2cc3ccccc3oc2=O)cc1NC(=O)c1ccc([N+](=O)[O-])o1	-93.7	7.31µM	–	9.2µM	–	?
C/C(=N\N=C(c1ccccc1)c1ccccc1)c1cccs1	–	–	–	–	–	–
CCOC(CCNC(=O)c1cc2c(=O)[nH]c3ccccc3c2s1)OCC	–	–	–	–	–	–
O=C1c2ccccc2C(=O)N1CCN1CCOCC1	–	–	–	–	–	–
SMILES	Giardia killer	MCF10A rerep	IL-1B inflam inh	SW480 rerep	Vif-APOBEC3F blk	Vif-A3G inh
Cc1ccc(SCCNC(=O)c2ccc(C)c(S(=O)(=O)Nc3cccc(C)c3)c2)cc1	–	–	-57.0	–	–	–
Cc1ccc(CSCC(=O)N2CCN(c3ccccc3F)CC2)cc1	·	·	·	·	–	–
CC1=C(C(=O)OC2CCCCCCC2)C(c2ccc(O)cc2)NC(=O)N1 (centres undefined)	–	–	-55	–	–	–
CCOc1ccccc1CN1C(=O)c2ccccc2C1C(=O)NC1CCCCCC1 (centres undefined)	·	·	·	·	–	–
CC(C)c1ccc(S(=O)(=O)/N=C2/C=C(Sc3ncn[nH]3)C(=O)c3ccccc32)cc1	–	3.3µM	-100	10µM	?	?
CCN(CC)c1ccc(/C=C/C(=O)c2ccc(Br)cc2)cc1	–	?	-64.6	?	25.1µM	?
CCN(CC(=O)NCc1ccc(F)cc1)C(=O)/C=C/c1ccc(OC)c(S(=O)(=O)NC(C)C)c1	–	1.8µM	–	8.2µM	–	2.8µM
CCOC(=O)CNC(=O)Nc1cc(C(=O)NCc2ccc(C(C)C)cc2)ccc1N1CCCC1	·	·	·	·	–	–
CCN1C(=O)/C(=C\c2nc3ccccc3c(=O)n2CC)c2ccccc21	–	–	-86	–	–	–
CN1[C@@H]2CC[C@H]1CC(OC(=O)[C@@H](O)c1ccccc1)C2 (some centres undefined)	·	–	·	–	·	·
C=C1N[C@]2(C(=O)COC(C)=O)[C@@H](C[C@H]3[C@@H]4CCC5=CC(=O)C=C[C@]5(C)[C@H]4[C@@H](O)C[C@@]32C)O1	·	–	·	–	·	·
CCN1CCN(C(c2cccc(OC)c2)c2c(O)cc(C)n(Cc3ccco3)c2=O)CC1 (centres undefined)	·	·	·	·	–	–
CCc1nnc(NC(=O)c2nc(S(=O)(=O)Cc3ccc(C)cc3)ncc2Cl)s1	–	1.3µM	-102.3	–	–	–
CCCCCCCCCCOC(=O)Cn1c(COc2ccc(Cl)cc2)[n+](C)c2ccccc21	–	?	-72.0	–	–	–
Fc1cccc(Nc2nc(N3CCOCC3)nc(N3CCOCC3)n2)c1	–	23µM	?	?	–	–
O=C(CSc1nc2ccccc2nc1Cc1ccc(Cl)cc1)N1CCc2ccccc21	·	·	·	·	–	–
Cc1[nH]c2ccccc2c1/C=C(\C#N)S(=O)(=O)c1ccccc1	–	–	–	–	–	–
COc1ccc2oc(=O)c(-c3nnc(-c4ccc(C)cc4)o3)cc2c1	·	·	·	·	–	–
COC(=O)C1=CN(c2ccc(F)cc2)C=C(C(=O)OC)C1c1cccc(Br)c1	–	14.6µM	?	23.1µM	–	–
CCCCN(C)c1nc(-c2ccco2)c2c(c1C#N)CC(C)(C)OC2	–	?	-67	16µM	–	?
O=C(/C=C/c1ccccc1)CCN1CCCCC1	–	6.51µM	-90.5	2.91µM	?	?
Cc1nnc(NCc2ccco2)c2ccccc12	–	–	–	–[9.22 µM]	·	–
O=C(NCc1ccccc1)c1onc(CSc2ccccc2)c1C(=O)NCC1CC1	–	?	-52	–	–	–
CN(CCC(=O)Nc1ccc(Br)cc1)Cc1ccccc1	–	–	-62	–	–	–
CCn1c2ccccc2c2cc(NC(=O)CSc3nnc(-c4cccc(F)c4)o3)ccc21	–	5.17µM	–	?	·	?
CC(=O)Nc1ccc2c(c1)n(C)c(=O)n2C	–	–	–	–	–	–
